# Experimental data published in PubChem BioAssay (EPA / NIEHS).
# Several values for one entry are separate records, joined by “and”; a condition that tells them apart may be missing. Equal values may be shown once. Results filed as inconclusive are left out. Some compounds were tested as several samples or in several runs, with calls that do not always agree. Activity calls are given as the source filed them. How the source made its calls, unless noted: active means hit-call score of the fitted dose curve at least 0.9, where 1 is the maximum; inactive means score below 0.9.
# What was measured:
# [1] = test system: SRY-box transcription factor 2 (SOX2) Protein Expression, Deisenroth Lab, SOX2 (gene 6657); assay: CCTE_Deisenroth_DEVTOX-GLR_Endo_SOX2: CCTE's DevTox GLR-Endo Assay Evaluation of SRY-box transcription factor 2 (SOX2) Protein Expression, Deisenroth Lab (AID 2284412; active means hit-call score of the fitted dose curve at least 0.9, where 1 is the maximum)
# How it was run: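 RUES2-GLR human pluripotent cells were seeded 24 h, then differentiated 48 h with two chemical exposures 24 h apart. Cells were fixed, nuclei stained and imaged by high-content microscopy. Endpoint is %SOX2+ cells over cell count, minus 0.2% DMSO control; 10-point series 1 nM–200 uM.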
# [2] = test system: SRY-box transcription factor 17 (SOX17) Protein Expression, Deisenroth Lab, SOX17 (gene 64321); assay: CCTE_Deisenroth_DEVTOX-GLR_Endo_SOX17: CCTE's DevTox GLR-Endo Assay Evaluation of SRY-box transcription factor 17 (SOX17) Protein Expression, Deisenroth Lab (AID 2284413)
# How it was run: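 Endpoint: % change in SOX17+ fraction (SOX17+ cells / cell count) vs 0.2% DMSO solvent control. RUES2-GLR reporter cells, 48 h endoderm differentiation, two doses at 24 h intervals, high-content fluorescence imaging, 5 fields/well.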
# [3] = CCTE_Padilla_ZF_Score.Craniofacial: CCTE's 144 Hour Post-fertilization zebrafish Assay Score for Craniofacial Malformation, Padilla Lab (AID 2284405)
# How it was run: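 Wild-type zebrafish embryos (with chorions), one per well in 10% Hanks', were dosed at 6–8 hpf in sealed plates and kept at 26C. They were rinsed at 5 dpf. At 6 dpf two blinded assessors scored craniofacial malformations by brightfield stereomicroscopy.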
# [4] = CCTE_Padilla_ZF_Score.Edema: CCTE's 144 Hour Post-fertilization zebrafish Assay Score for Edema Malformation, Padilla Lab (AID 2284406)
# How it was run: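 Wild-type zebrafish embryos, one per well in Hanks' solution, dosed at 6-8 hpf, sealed and reared at 26C on a 14:10 h cycle; rinsed on 5 dpf. At 6 dpf, blinded assessors scored edema by stereomicroscopy.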
# [5] = CCTE_Padilla_ZF_Score.Spine: CCTE's 144 Hour Post-fertilization zebrafish Assay Score for Spine Malformation, Padilla Lab (AID 2284407)
# How it was run: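 Wild-type zebrafish embryos, one per well in Hanks' solution, dosed at 6–8 hpf in sealed plates at 26C, 14:10 h light:dark; rinsed at 5 dpf. Two blinded assessors scored spinal defects by stereomicroscopy at 6 dpf; fitted versus DMSO.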
# [6] = CCTE_Padilla_ZF_Score.Swim_bladder: CCTE's 144 Hour Post-fertilization zebrafish Assay Score for Swim Bladder Malformation, Padilla Lab (AID 2284408)
# How it was run: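 Wild-type zebrafish embryos, one per well in 10% Hanks', dosed at 6–8 hpf, sealed, reared at 26C and rinsed at 5 dpf. Blinded assessors scored uninflated swim bladder by stereomicroscopy at 6 dpf, relative to DMSO.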
# [7] = CCTE_Padilla_ZF_Score.Position: CCTE's 144 Hour Post-fertilization zebrafish Assay Score for Position, Padilla Lab (AID 2284409)
# How it was run: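 Wild-type zebrafish embryos (with chorions) exposed singly from 6–8 hpf in sealed wells of Hanks' solution at 26C, rinsed at 5 dpf. At 6 dpf, blinded assessors scored abnormal water-column position by brightfield stereomicroscopy, relative to DMSO.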
# [8] = CCTE_Padilla_ZF_Score.Living: CCTE's 144 Hour Post-fertilization zebrafish Assay Score for Viability, Padilla Lab (AID 2284410);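 further: larval death at 6 dpf judged by absent heartbeat or coagulation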
# How it was run: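 Wild-type zebrafish embryos were exposed singly from 6–8 hpf in sealed wells of Hanks' solution at 26C, then rinsed at 5 dpf. At 6 dpf, blinded assessors scored mortality (no heartbeat or coagulation) by stereomicroscopy, fitted against DMSO.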
# [9] = CCTE_Padilla_ZF_Score.General: CCTE's 144 Hour Post-fertilization zebrafish Assay Score for General Malformation, Padilla Lab (AID 2284411)
# How it was run: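 Wild-type zebrafish embryos were plated singly at 6-8 hpf in 10% Hanks' and exposed in sealed wells at 26C until rinsed on 5 dpf. At 6 dpf two blinded assessors scored mortality, hatching and malformations by stereomicroscopy; gain-of-signal versus DMSO.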
# [10] = CCTE_Padilla_ZF_Score.Tail: CCTE's 144 Hour Post-fertilization zebrafish Assay Score for Tail Malformation, Padilla Lab (AID 2284414)
# How it was run: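 Wild-type zebrafish embryos, one per well in 200 uL 10% Hanks', dosed at 6-8 hpf, sealed, and kept at 26 C on a 14:10 h light cycle. Chemical was rinsed out at 5 dpf. Blinded brightfield scoring of tail defects followed at 6 dpf.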
# [11] = CCTE_Padilla_ZF_Score.Blood_pooling: CCTE's 144 Hour Post-fertilization zebrafish Assay Score for Blood Pooling, Padilla Lab (AID 2284415)
# How it was run: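 Wild-type outbred zebrafish embryos, one per well in 10% Hanks', exposed from 6–8 hpf in sealed plates at 26C on 14:10 h light:dark, rinsed at 5 dpf. Blinded stereomicroscope scoring of blood pooling at 6 dpf; gain-of-signal versus DMSO.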
# [12] = CCTE_Padilla_ZF_Score.Any: CCTE's 144 Hour Post-fertilization zebrafish Assay Score for Any Mortality or Malformation, Padilla Lab (AID 2284416)
# How it was run: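 Wild-type zebrafish embryos with chorions, one per well in 10% Hanks' from 6–8 hpf, dosed in sealed plates at 26 C, 14:10 h light:dark; rinsed at 5 dpf; blinded scoring at 6 dpf for death or malformation, versus DMSO.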
# [13] = Tanguay_ZF_120hpf_DP24: Oregon State University Tanguay Lab 24 Hour Post-fertilization zebrafish Assay for Delayed Development (AID 2284390)
# How it was run: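 Dechorionated 5D wild-type zebrafish embryos exposed statically from 6 hpf, one per well, 0.64% DMSO final, 28 C, sealed and dark. Developmental progression scored at 24 hpf by brightfield as binary present/absent; dead embryos excluded.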
# [14] = Tanguay_ZF_120hpf_CRAN: Oregon State University Tanguay Lab 120 Hour Post-fertilization zebrafish Assay for Craniofacial Malformation (AID 2284397)
# How it was run: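 Dechorionated Tropical 5D wild-type zebrafish embryos, one per well, were statically exposed from 6 to 120 hpf at 28C in 0.64% DMSO, with 5uM trimethyltin chloride as positive control. Craniofacial malformation was scored present/absent by brightfield microscopy, relative to DMSO.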
# [15] = Tanguay_ZF_120hpf_AXIS: Oregon State University Tanguay Lab 120 Hour Post-fertilization zebrafish Assay for Axial Malformation (AID 2284398)
# How it was run: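 Dechorionated 5D wild-type zebrafish embryos exposed statically, one per well, from 6 to 120 hpf at 28C, 0.64% DMSO. Axial malformation scored as present/absent by brightfield microscopy at 120 hpf; dead embryos not scored.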
# [16] = Tanguay_ZF_120hpf_MORT: Oregon State University Tanguay Lab 120 Hour Post-fertilization zebrafish Assay for Mortality (AID 2284399)
# How it was run: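 Dechorionated wild-type Tropical 5D zebrafish embryos, one per well from 6 hpf, static exposure to 120 hpf at 28C in sealed dark plates, 0.64% DMSO final. Mortality scored as binary by brightfield at 24 and 120 hpf.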
# [17] = Tanguay_ZF_120hpf_EDEM: Oregon State University Tanguay Lab 120 Hour Post-fertilization zebrafish Assay for Edema Malformation (AID 2284400)
# How it was run: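 Dechorionated Tropical 5D wild-type embryos, one per well, statically exposed from 6 to 120 hpf at 28C in 0.64% DMSO. Edema scored present/absent by brightfield microscopy at 120 hpf; dead embryos not scored; fit versus DMSO.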
# [18] = Tanguay_ZF_120hpf_BRN: Oregon State University Tanguay Lab 120 Hour Post-fertilization zebrafish Assay for Brain Region Malformation (AID 2284402)
# How it was run: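 Dechorionated wild-type Tropical 5D zebrafish embryos exposed statically from 6 to 120 hpf at 28C, one per well, 0.64% DMSO final. Brain malformation scored at 120 hpf by brightfield as present/absent; dead embryos not scored.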
# [19] = Tanguay_ZF_120hpf_TCHR: Oregon State University Tanguay Lab 120 Hour Post-fertilization zebrafish Assay for Touch Responsive (AID 2284403)
# How it was run: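 Dechorionated Tropical 5D wild-type zebrafish embryos, one per well from 6 hpf, were statically exposed to 120 hpf at 28 °C (0.64% DMSO). Touch response was scored present/absent at 120 hpf and not scored in dead larvae.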
# [20] = Tanguay_ZF_120hpf_ANY: Oregon State University Tanguay Lab 120 Hour Post-fertilization zebrafish Assay for Any Mortality and Malformation (AID 2284404)
# How it was run: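 Dechorionated Tropical 5D wild-type embryos, one per well from 6 hpf, static exposure in sealed, dark plates at 28C until 120 hpf, 0.64% DMSO final. Brightfield scoring of mortality and malformations as binary presence/absence, pooling 13 morphology endpoints.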
compound,measurement,setting,value
C[C@@H]1C[C@H]2[C@@H]3CCC4=CC(=O)C=C[C@]4(C)[C@@]3(F)[C@@H](O)C[C@]2(C)[C@@]1(O)C(=O)COP(=O)(O)O,outcome,[1],inactive
same,outcome,[2],inactive
FC(F)(I)C(F)(F)C(F)(F)C(F)(F)C(F)(F)C(F)(F)I,AC50,[3],34.5 µM (active) and 26.6 µM (active)
same,AC50,[4],19.1 µM (active) and 5.34 µM (active)
same,AC50,[5],6.93 µM (active)
same,outcome,[5],inactive
same,AC50,[6],10.9 µM (active) and 8.3 µM (active)
same,AC50,[7],28 µM (active) and 4 µM (active)
same,AC50,[8],88.8 µM (active)
same,outcome,[8],inactive
same,AC50,[9],15.6 µM (active) and 5.69 µM (active)
same,outcome,[10],inactive
same,AC50,[11],28.6 µM (active) and 3 µM (active)
same,AC50,[12],10 µM (active) and 3.34 µM (active)
CC(O)CO (configuration not stated),outcome,[2],inactive
NCC(F)(F)C(F)(F)C(F)(F)C(F)(F)C(F)(F)C(F)(F)C(F)(F)F,outcome,[3],inactive
same,outcome,[4],inactive
same,outcome,[5],inactive
same,outcome,[6],inactive
same,outcome,[7],inactive
same,outcome,[8],inactive
same,outcome,[9],inactive
same,outcome,[10],inactive
same,outcome,[11],inactive
same,outcome,[12],inactive
CC1=C(/C=C/C(C)=C/C=C/C(C)=C/C(=O)O)C(C)(C)CCC1,AC50,[1],16 µM (active)
same,AC50,[2],0.102 µM (active)
OCCC(F)(F)C(F)(F)C(F)(F)C(F)(F)C(F)(F)C(F)(F)F,outcome,[13],inactive
same,outcome,[14],inactive
same,outcome,[15],inactive
same,outcome,[16],inactive
same,outcome,[17],inactive
same,outcome,[18],inactive
same,outcome,[19],inactive
same,outcome,[20],inactive
same,AC50,[3],30.1 µM (active)
same,AC50,[4],16.5 µM (active)
same,outcome,[5],inactive
same,AC50,[6],52.7 µM (active)
same,outcome,[7],inactive
same,outcome,[8],inactive
same,AC50,[9],2.19 µM (active)
same,outcome,[10],inactive
same,outcome,[11],inactive
same,AC50,[12],28.6 µM (active)
CCCCCCCCCCCCCC[N+](C)(C)C,outcome,[9],inactive
C=C(C)C(=O)OCCC(F)(F)C(F)(F)C(F)(F)C(F)(F)C(F)(F)C(F)(F)F,outcome,[13],inactive
same,outcome,[14],inactive
same,outcome,[15],inactive
same,outcome,[16],inactive
same,outcome,[17],inactive
same,outcome,[18],inactive
same,outcome,[19],inactive
same,outcome,[20],inactive
same,outcome,[3],inactive
same,outcome,[4],inactive
same,outcome,[5],inactive
same,outcome,[6],inactive
same,outcome,[7],inactive
same,outcome,[8],inactive
same,outcome,[9],inactive
same,outcome,[10],inactive
same,outcome,[11],inactive
same,outcome,[12],inactive
OCCC(F)(F)C(F)(F)C(F)(F)C(F)(F)C(F)(F)C(F)(F)C(F)(F)C(F)(F)F,outcome,[13],inactive
same,outcome,[14],inactive
same,outcome,[15],inactive
same,outcome,[16],inactive
same,outcome,[17],inactive
same,outcome,[18],inactive
same,outcome,[19],inactive
same,outcome,[20],inactive
same,outcome,[3],inactive
same,outcome,[4],inactive
same,outcome,[5],inactive
same,outcome,[6],inactive
same,outcome,[7],inactive
same,AC50,[8],78.3 µM (active)
same,AC50,[9],88.8 µM (active)
same,outcome,[10],inactive
same,outcome,[11],inactive
same,outcome,[12],inactive
